# VDR inhibitor: blocks the human vitamin D receptor | P11473 | VDR-SRC2-3 peptide fluorescence polarization, 2 h | Potency, µM, without a hit: max response, negative = inhibition, actives largely listed as inhibitors | hit rate 0.93% among 400,000 | AID 504847
#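 FP read-out; VDR + SRC2-3 coactivator peptide; 23 nl compound by pintool; 2 h RT incubation; reagents held at 4 deg C, protected from light.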
# TDP1 inh: blocks human tyrosyl-DNA phosphodiesterase 1; Q9NUW8; recombinant TDP1, AlphaScreen DNA substrate cleavage; Potency, µM (top dose mostly 130 µM), for inactives: at the highest dose activity change, negative = inhibition, hits mostly inhibitors; hit rate 0.28% among 350,000; AID 485290; also: nearly all actives have a fitted effect of over 40% in size
# Target sequence (Q9NUW8 whole entry, looked up): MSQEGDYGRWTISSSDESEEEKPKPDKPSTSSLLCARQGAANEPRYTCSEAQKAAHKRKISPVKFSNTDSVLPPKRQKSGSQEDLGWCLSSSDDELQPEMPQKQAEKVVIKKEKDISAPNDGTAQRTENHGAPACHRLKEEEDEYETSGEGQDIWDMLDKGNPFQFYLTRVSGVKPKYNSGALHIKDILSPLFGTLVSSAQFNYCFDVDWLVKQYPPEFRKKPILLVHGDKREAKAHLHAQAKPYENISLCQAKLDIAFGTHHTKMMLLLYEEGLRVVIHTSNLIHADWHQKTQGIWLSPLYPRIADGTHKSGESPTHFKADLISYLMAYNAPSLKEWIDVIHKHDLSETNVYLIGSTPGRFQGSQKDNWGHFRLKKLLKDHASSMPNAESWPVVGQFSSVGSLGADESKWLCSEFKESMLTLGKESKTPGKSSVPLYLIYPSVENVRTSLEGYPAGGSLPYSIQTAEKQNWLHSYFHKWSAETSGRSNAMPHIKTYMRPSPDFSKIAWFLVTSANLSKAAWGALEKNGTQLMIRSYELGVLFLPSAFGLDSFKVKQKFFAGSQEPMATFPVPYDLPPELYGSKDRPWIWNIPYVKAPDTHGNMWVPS
#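 AlphaScreen read-out: signal falls as enzyme removes the 3' tyrosine-FITC from a 5'-biotinylated DNA oligo (15 nM, 5 min, RT). Enzyme was E. coli-made recombinant Tdp1 at 1 nM, exposed to compound for 15 min beforehand; beads 10 ug/ml, 10 min.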
# KAT2A inh: blocks human GCN5L2 histone acetyltransferase; GCN5L2 HAT assay, ThioGlo1 CoA-SH fluorescence; Q92830; hit rate 0.21% among 390,000; Potency, µM (top dose mostly 58.9 µM), inactives show at the highest dose activity change, negative = inhibition, usual class: inhibitors
#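 Free CoA generated was detected with ThioGlo1 (50uM) fluorescence at Ex340nm/Em540nm, read immediately and after 20 min at room temperature. Enzyme, 20 nM in HEPES pH 7.5 buffer, saw compounds 15 min before adding 75uM H3(1-25) peptide and 70uM acetyl-CoA.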
# DT40 TDP1 no CPT: qHTS for Inhibitors of human tyrosyl-DNA phosphodiesterase 1 (TDP1): qHTS in cells in absence of CPT | hit rate 15% among 420,000 | DT40 Tdp1-/- hTDP1 cells, no CPT, ATP luminescence, 48 h | Potency, µM (titrated, usually from 46.2 µM), for the others: at the top dose activity change, negative = growth inhibition, hits mostly inhibitors; also: nearly all actives have a fitted effect of over 55% in size
#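 Growth of hTDP1-complemented DT40 Tdp1-knockout cells is measured by ATP luminescence after at least 48 hr compound exposure at 37 °C, with DMSO substituting for the 20 nM CPT used in the parallel screen.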
# PLK1 PBD block: PLK1 (human) polo-box domain binding inhibition; Plk1 PBD binding of FITC phosphopeptide, fluorescence polarization; Potency, µM, without a hit: max response, negative = inhibition, hits mostly inhibitors; hit rate 2.8% among 360,000; AID 720504; also: series mostly up to about 57 µM; nearly all actives have a fitted effect of over 65% in size
# DT40 TDP1 CPT: growth inhibition of DT40 Tdp1-/-;hTDP1 cells with camptothecin (screen for TDP1 inhibitors). Potency, µM (doses to about 46.2 µM), for inactives: at the top dose activity change, negative = growth inhibition, actives largely listed as inhibitors. hit rate 12% among 420,000. chicken DT40 Tdp1-/-;hTDP1 cells + 20 nM CPT, ATP luminescence, 48 h; also: nearly all actives have a fitted effect of over 55% in size
#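 Cell growth measured by CellTiter-Glo luminescence after a minimum 48 h, 37 C compound exposure with 20 nM CPT in Tdp1-knockout DT40 cells stably expressing hTDP1, seeded 400/well; qHTS titration format.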
# Starred values were filed as active, the others as inactive; ? = inconclusive; . = not tested or not shown; [ ] = another dose, or the depositor's remark. Shown are actives, neighbours in structure and some others; about 18% of the full set was active somewhere. Calls follow the shape of the dose curve; as a rule, active = well fitted curve in the direction sought with a large enough effect; inconclusive = small, poorly fitted or top-dose-only effect, or another doubt; inactive = no such curve, though single readings can be large; an effect the other way counts as inactive or inconclusive. % is scaled to controls: 0 for no effect and ±100 for the full control effect; potency is read from the fitted curve at half-maximal effect.
SMILES,VDR inhibitor,TDP1 inh,KAT2A inh,DT40 TDP1 no CPT,PLK1 PBD block,DT40 TDP1 CPT
Cc1ccc(S(=O)(=O)N(CC(=O)NCC2CCCO2)C2CCCCC2)cc1 (configuration not stated),12%,-9%,-2%,?,-10%,-5%
COc1cc(/C=C2/SC(=Nc3ccc(O)cc3)NC2=O)ccc1O,-7%,6%,-8%,0.65µM*,26%,1µM*
COC(=O)[C@@]1(Cc2ccc(OC)cc2)[C@H]2c3cc(C(=O)N(C)C)n(C)c3C[C@H]2CN1C(=O)c1ccccc1,.,15%,.,.,.,.
O=C(NCCN1CCOCC1)c1cnn(-c2nccc(-c3cc4ccccc4o3)n2)c1C1CC1,.,.,.,?,.,18µM*
COC(=O)C[C@@H]1C=C[C@H](NC(=O)c2cnccn2)[C@@H](CO)O1,.,.,.,5%,-12%,-2%
Cn1ccc(-c2ccccc2)n1,13%,-4%,-1%,14%,-3%,1%
CCOC(=O)C(=O)N(C)c1c(CC)nc2c(OCc3cccc(OC)c3)cccn12,.,.,.,-10%,-10%,-11%
O=C(c1cc(COc2ccc3ncccc3c2)on1)N1CCC[C@H]1CO,-2%,9%[56.1 µM],4%,8.2µM*,3%,6.5µM*
CC1CCCN(C(=O)c2ccc3c(=O)n4nc(Nc5ccccc5)sc4nc3c2)C1 (configuration not stated),.,.,.,?,3%,-41%
CCOc1cccc(CN2CCCC(C(=O)c3cccc(C(F)(F)F)c3)C2)c1O (configuration not stated),-12%,0%,-3%,-6%,-7%,-1%
Cn1c(=O)cc(OCC(=O)N2CCN(c3cccc(C(F)(F)F)c3)CC2)c2ccccc21,-8%,7%,-4%,15µM*,-1%,21µM*
COc1ccc(N2CCN(C(=O)c3cn(CC4CCCCC4)nn3)CC2)cc1,8%,9%,-34%,?,-22%,?
COc1ccc(/C(C)=N/NC(=O)c2cccc(S(=O)(=O)N3CCCC3)c2)c(O)c1,-7%,.,-3%,2.9µM*,-9%,5.2µM*
COC(=O)c1cc2sc(C)cc2n1Cc1ccccc1,-14%,-5%,-2%,?,.,?
CC(NC(=O)C(=O)Nc1c2c(nn1-c1ccccc1)CSC2)c1ccccc1 (configuration not stated),0%,13%,-4%,21µM*,.,15µM*
CCOc1ccc(Nc2cc(C)nc(-n3nc(C)cc3C)n2)cc1,11%,4%,-1%,0.58µM*,-6%,0.46µM*
N#Cc1c(NC(=O)CSc2nc(N)cc(=O)[nH]2)sc2c1CCCC2,-10%,1%,3%,23µM*,?,?
Cc1n[nH]c(=O)nc1NCC1CCCO1 (configuration not stated),-10%,4%,0%,-30%,27µM*,4%
COCCn1c(C)cc(C(=O)COC(=O)c2ccc(Br)o2)c1C,1%,2%,-2%,-29%,-13%,-6%
NC1=NC(c2cccc(Cl)c2)n2c(nc3ccccc32)N1 (configuration not stated),-20%,3%,-3%,-21%,.,3%
O=C(NCc1ccc2c(c1)OCO2)c1cc(-c2ccccc2)c(N2CCOCC2)s1,17%,4%,-21%,21µM*,-12%,?
NNC(=S)NC1CCCCC1,-8%,-5%,-9%,5.8µM*,-9%,6.5µM*
COc1ccc(N=Nc2nc(-c3ccccc3)c(-c3ccccc3)[nH]2)cc1,-6%,12%,-6%,16µM*,4%,?
Cc1ccc(N(CC(=O)N2CCc3ccccc32)S(=O)(=O)c2cccs2)cc1,17%,5%,3%,18µM*,6%,?
CCOC(=O)Cc1csc(NC(=O)C(NC(=O)C2CCC(C)CC2)C(C)C)n1 (configuration not stated),-11%,.,-17%,8.2µM*,-6%,?
SMILES,VDR inhibitor,TDP1 inh,KAT2A inh,DT40 TDP1 no CPT,PLK1 PBD block,DT40 TDP1 CPT
NC(=O)c1ccc(N=Nc2c(-c3ccccc3)[nH]n(-c3ccccc3)c2=O)cc1,.,5%,-5%,.,.,.
Cc1c(Br)c([N+](=O)[O-])nn1CC(=O)Nc1ccccn1,-8%,8%,-2%,-20%,-18%,0%
CSc1ccc(-c2ccc3c(c2)c(Sc2ccccc2)c(-c2ccccc2)n3C)cc1,.,.,.,-8%,-22%,-8%
Cc1[nH]c2ccccc2c1C(=O)C(C)OC(=O)c1ccc([N+](=O)[O-])o1 (configuration not stated),-11%,9%,-11%,16µM*,-20%,?
CC(C)(C)OC(=O)N1CCC(c2c(C(=O)NC3CCCCC3)cnn2-c2cccc(Cl)c2)CC1,7%,1%,-7%,?,.,?
CN1CCc2c(sc(NC(=O)c3ccc(S(=O)(=O)N4CCCC4)cc3)c2C(N)=O)C1,-9%,4%,-25%,16µM*,-3%,?
Cc1cccc(NC(=O)CSc2n[nH]c(-c3ccncc3)n2)c1C,-14%,-10%,-2%,-29%,1%,12µM*
O=C(O)CC(NC(=O)C(c1ccccc1)c1ccccc1)c1ccc(F)cc1 (configuration not stated),-5%,1%,-2%,14%,-7%,-1%
COc1ccc(C(c2nnnn2C2CCCCC2)N2CCN(C)CC2)c(OC)c1 (configuration not stated),-4%,8%,-2%,-20%,1%,-20%
O=C(NCC(c1cccnc1)N1CCN(c2ccccc2F)CC1)c1ccc(F)cc1 (configuration not stated),10%,-5%,-5%,21µM*,.,15µM*
CC(C)CC(C)NNC(=O)c1cc2ccccc2[nH]1 (configuration not stated),-1%,5%,-21%,5%,1%,6%
Nc1ncnc2c1nc(Cl)n2[C@@H]1O[C@H](CO)[C@@H](O)[C@@H]1O,?,0%,.,5µM*,.,1µM*
OC1(c2cccc(C(F)(F)F)c2)CCN(c2ncnc3c2[nH]c2ccccc23)CC1,-6%,4%,-2%,21µM*,6%,23µM*
N#Cc1c2c(c(Nc3ccc(F)cc3)n3c1nc1ccccc13)CCCC2,-8%,.,.,18µM*,-9%,16µM*
CCc1ccc(C(C(=O)NC2CCCCC2)N(C(=O)c2csnn2)C2CC2)cc1 (configuration not stated),8%,-4%[0.0935 µM],0%,?,-12%,16µM*
CCOC(=O)N1CCN(C(=O)CSc2nc3c(cnn3-c3ccccc3)c(=O)[nH]2)CC1,-8%,3%,-23%,23µM*,-9%,?
CC(C)C(=O)N(c1ccc2oc(=O)sc2c1)S(=O)(=O)c1ccccc1,79µM*,6%,-3%,?,-11%,?
Cn1c(=O)c(CCc2ccccc2)nc2cnc(OCc3ccccc3)nc21,-4%,.,-8%,-7%,.,12%
CCOC(=O)c1cnc(-n2nc(C)cc2C)nc1Nc1ccc(OC)cc1,-22%,4%,-3%,12µM*,-7%,8.2µM*
Cc1cc(=O)[nH]c(N2CCCNCC2)n1,16%,.,-2%,-13%,1%,-29%

# Bioassay records as filed in PubChem BioAssay.
